{"source": "PubChem BioAssay", "key": {"[1]": {"assay": "antimalarial activity against Dd2 strain (AID 2302;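 active = growth inhibition above 50% at the single 2 µM test dose, taken to imply half-maximal potency below 2 µM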;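 also: 0% = DMSO untreated growth and 100% = chloroquine plus artemisinin killed control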)", "details": "P. falciparum Dd2 in RBCs, LDH growth readout, 72 h; at 2 µM; active compounds read high"}, "[2]": {"assay": "HepG2 cytotoxicity, primary screen, cytotoxicity control for P. falciparum antimalarial project, cell-based, ATP luminescence (AID 2303;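 active = inhibition above 50%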;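 also: 0% = DMSO wells and 100% = digitonin-killed cells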)", "details": "HepG2 viability, 24-48 h, at 10 µM, active compounds read high"}, "[3]": {"target": "L-lactate dehydrogenase (Plasmodium falciparum (isolate CDC / Honduras)) (UniProt Q27743)", "sequence (Q27743 whole entry, looked up)": "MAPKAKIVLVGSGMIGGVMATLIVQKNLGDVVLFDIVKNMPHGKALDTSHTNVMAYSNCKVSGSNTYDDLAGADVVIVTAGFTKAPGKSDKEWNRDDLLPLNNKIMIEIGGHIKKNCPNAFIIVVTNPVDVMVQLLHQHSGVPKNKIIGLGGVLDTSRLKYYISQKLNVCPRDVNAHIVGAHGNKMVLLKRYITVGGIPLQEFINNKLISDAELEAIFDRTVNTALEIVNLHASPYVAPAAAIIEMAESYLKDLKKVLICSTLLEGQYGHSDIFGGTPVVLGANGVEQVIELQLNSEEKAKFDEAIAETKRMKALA", "assay": "PfLDH activity inhibition – cell lysate, 3D7 strain, counter-screen for P. falciparum growth inhibition project (AID 2304);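 also: 0% = vehicle and 100% = reference inhibitor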", "details": "P. falciparum 3D7 crude extract, LDH APAD/NBT absorbance; at 2 µM; active compounds read high"}, "[4]": {"assay": "inhibition of 3D7 malaria parasite growth – strain 3D7 (AID 2306);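 also: 0% = DMSO wells and 100% = chloroquine plus artemisinin control wells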", "details": "P. falciparum 3D7 erythrocytic growth, LDH absorbance, 72 h; at 2 µM; active compounds read high"}, "[5]": {"target": "Calcium-dependent protein kinase 1 (Plasmodium falciparum (isolate 3D7)) (UniProt P62344)", "sequence (P62344 whole entry, looked up)": "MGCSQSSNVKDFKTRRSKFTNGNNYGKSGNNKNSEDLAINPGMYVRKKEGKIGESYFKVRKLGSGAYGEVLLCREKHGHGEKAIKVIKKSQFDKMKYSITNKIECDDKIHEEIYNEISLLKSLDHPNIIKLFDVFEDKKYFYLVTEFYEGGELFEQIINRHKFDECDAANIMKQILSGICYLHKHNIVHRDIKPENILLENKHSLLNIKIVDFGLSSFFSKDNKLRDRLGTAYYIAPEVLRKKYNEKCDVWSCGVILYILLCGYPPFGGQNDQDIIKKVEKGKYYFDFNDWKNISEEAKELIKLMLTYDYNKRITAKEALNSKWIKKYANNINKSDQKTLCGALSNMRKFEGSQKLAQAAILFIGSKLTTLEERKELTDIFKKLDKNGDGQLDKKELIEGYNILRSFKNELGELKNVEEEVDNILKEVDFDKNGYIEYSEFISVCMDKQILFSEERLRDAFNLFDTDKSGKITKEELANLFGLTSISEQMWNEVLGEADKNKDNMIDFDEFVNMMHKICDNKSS", "assay": "PfCDPK1 kinase inhibitors, biochemical, TCAMS library (AID 1159585; cut-off not given, nearly all actives have IC50 up to about 0.98 µM;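 also: inhibitors leave more ATP so luminescence rises with inhibition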)", "details": "recombinant PfCDPK1, Kinase-Glo ATP depletion luminescence"}, "[6]": {"target": "Plasmodium falciparum protein kinase 6 (PK6, PF3D7_1337100) (UniProt Q8IDW1)", "sequence (Q8IDW1 1-305)": "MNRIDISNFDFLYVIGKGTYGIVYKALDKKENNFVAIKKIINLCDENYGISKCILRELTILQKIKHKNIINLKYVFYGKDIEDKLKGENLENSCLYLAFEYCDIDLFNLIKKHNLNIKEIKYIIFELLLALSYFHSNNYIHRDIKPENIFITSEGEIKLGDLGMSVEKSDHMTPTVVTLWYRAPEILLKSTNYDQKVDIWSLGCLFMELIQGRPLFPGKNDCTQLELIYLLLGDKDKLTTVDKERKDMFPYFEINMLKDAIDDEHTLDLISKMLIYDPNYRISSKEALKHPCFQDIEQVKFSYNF", "assay": "PfPK6 kinase inhibitors, biochemical, TCAMS library (AID 1159586)", "details": "recombinant PfPK6, Kinase-Glo ATP depletion luminescence"}, "[7]": {"target": "Protein kinase 7 (PK7), Plasmodium falciparum 3D7 (PF3D7_0213400) (UniProt Q7YTF7)", "sequence (Q7YTF7 1-343)": "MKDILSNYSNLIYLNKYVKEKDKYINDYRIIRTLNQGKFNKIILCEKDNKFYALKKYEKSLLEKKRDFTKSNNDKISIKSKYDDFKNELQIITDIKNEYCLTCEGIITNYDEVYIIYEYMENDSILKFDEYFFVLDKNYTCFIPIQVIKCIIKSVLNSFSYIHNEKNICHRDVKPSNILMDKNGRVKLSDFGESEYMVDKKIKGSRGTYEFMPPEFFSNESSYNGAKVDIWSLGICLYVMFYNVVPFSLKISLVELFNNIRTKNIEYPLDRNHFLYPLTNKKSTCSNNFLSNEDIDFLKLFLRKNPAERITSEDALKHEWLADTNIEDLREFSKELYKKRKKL", "assay": "inhibition of Plasmodium PK7 catalytic activity – biochemical, TCAMS antimalarial set, Kinase-Glo luminescence (AID 1159587)", "details": "recombinant PfPK7, Kinase-Glo ATP depletion luminescence"}, "[8]": {"target": "Calcium-dependent protein kinase 4 (Plasmodium falciparum (isolate 3D7)) (UniProt Q8IBS5)", "sequence (Q8IBS5 whole entry, looked up)": "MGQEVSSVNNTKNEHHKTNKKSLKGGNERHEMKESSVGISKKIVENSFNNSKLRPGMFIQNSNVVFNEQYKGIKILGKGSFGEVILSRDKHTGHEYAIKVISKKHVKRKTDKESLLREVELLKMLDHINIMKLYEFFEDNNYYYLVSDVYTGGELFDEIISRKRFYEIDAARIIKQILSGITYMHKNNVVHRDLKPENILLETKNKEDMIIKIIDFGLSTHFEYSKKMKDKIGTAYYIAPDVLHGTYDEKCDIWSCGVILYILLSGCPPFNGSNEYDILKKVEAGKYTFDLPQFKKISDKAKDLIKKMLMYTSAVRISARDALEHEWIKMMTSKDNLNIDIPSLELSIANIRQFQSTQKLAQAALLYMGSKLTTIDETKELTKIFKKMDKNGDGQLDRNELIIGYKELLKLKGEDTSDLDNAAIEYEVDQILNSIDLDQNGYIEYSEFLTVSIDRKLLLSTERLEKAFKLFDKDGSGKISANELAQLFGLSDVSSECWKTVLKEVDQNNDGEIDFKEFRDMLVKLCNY", "assay": "PfCDPK4 kinase inhibitors, biochemical, TCAMS library (AID 1159588; cut-off not given, nearly all actives have IC50 up to about 0.91 µM)", "details": "recombinant PfCDPK4, Kinase-Glo ATP depletion luminescence"}}, "note": "A number with no mark means an inactive call. For some assays here: Results with a measured potency or affinity are listed apart. The source made the active and inactive calls. Unless noted, no rule for the calls is given here.", "data": [{"smiles": "CCN(CC)c1ccc(C(c2ccc(N(CC)CC)cc2)c2cccc([N+](=O)[O-])c2)cc1", "values": [{"measurement": "growth inhibition", "setting": "[1]", "result": "68% (active)"}, {"measurement": "inhibition", "setting": "[2]", "result": 39, "unit": "%"}, {"measurement": "inhibition", "setting": "[3]", "result": -1, "unit": "%"}, {"measurement": "growth inhibition", "setting": "[4]", "result": "91% (active)"}, {"measurement": "outcome", "setting": "[5]", "result": "inactive"}, {"measurement": "outcome", "setting": "[6]", "result": "inactive"}, {"measurement": "outcome", "setting": "[7]", "result": "inactive"}, {"measurement": "outcome", "setting": "[8]", "result": "inactive"}]}, {"smiles": "Cc1cc(CN2CCC(C(=O)Nc3ccc(-c4nc5ccccc5[nH]4)cc3)CC2)oc1C", "values": [{"measurement": "growth inhibition", "setting": "[1]", "result": 9, "unit": "%"}, {"measurement": "inhibition", "setting": "[2]", "result": -7, "unit": "%"}, {"measurement": "inhibition", "setting": "[3]", "result": -4, "unit": "%"}, {"measurement": "growth inhibition", "setting": "[4]", "result": "95% (active)"}, {"measurement": "outcome", "setting": "[5]", "result": "inactive"}, {"measurement": "outcome", "setting": "[6]", "result": "inactive"}, {"measurement": "outcome", "setting": "[7]", "result": "inactive"}, {"measurement": "outcome", "setting": "[8]", "result": "inactive"}]}, {"smiles": "Clc1ccc2c(NN=Cc3cccs3)ccnc2c1", "values": [{"measurement": "growth inhibition", "setting": "[1]", "result": "96% (active)"}, {"measurement": "inhibition", "setting": "[2]", "result": -4, "unit": "%"}, {"measurement": "inhibition", "setting": "[3]", "result": 2, "unit": "%"}, {"measurement": "growth inhibition", "setting": "[4]", "result": "100% (active)"}, {"measurement": "outcome", "setting": "[5]", "result": "inactive"}, {"measurement": "outcome", "setting": "[6]", "result": "inactive"}, {"measurement": "outcome", "setting": "[7]", "result": "inactive"}, {"measurement": "outcome", "setting": "[8]", "result": "inactive"}]}, {"smiles": "CC(C)c1cc2c(ccc3nc(N)nc(N)c32)o1", "values": [{"measurement": "growth inhibition", "setting": "[1]", "result": 37, "unit": "%"}, {"measurement": "inhibition", "setting": "[2]", "result": "66% (active)"}, {"measurement": "inhibition", "setting": "[3]", "result": 3, "unit": "%"}, {"measurement": "growth inhibition", "setting": "[4]", "result": "99% (active)"}, {"measurement": "outcome", "setting": "[5]", "result": "inactive"}, {"measurement": "outcome", "setting": "[6]", "result": "inactive"}, {"measurement": "outcome", "setting": "[7]", "result": "inactive"}, {"measurement": "outcome", "setting": "[8]", "result": "inactive"}]}]}
